KCNH2 WT inh = inhibitors of human wildtype KCNH2 potassium channel; Q12809; U2OS, BacMam KCNH2, thallium flux FluxOr; active compounds read low; activity change, % at 1.84 µM; 340,000 tested, 0.37% active;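 active = maximum activity change below -70%; inconclusive = maximum activity change between -70% and -50%; inactive = maximum activity change above -50%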; note: % is set by controls: 0 for no effect and ±100 for the full control effect
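U2OS cells were transduced with wild-type KCNH2 virus (2.03 x 10^8 / mL) for 4 h at room temperature, then cultured overnight at 37 C. Thallium flux was read with FluxOr dye. Rate constants were normalized to DMSO controls.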
TRHR PAM = allosterically enhances the human TRH receptor | TRHR cells, fluo-8 calcium fluorescence, EC20 TRH enhancement | enhancement, % at 2 µM | 360,000 tested, 0.66% active | P34981 | AID 493056; in the data active = enhancement above about 30%; note: 0% is about no effect
Target sequence (P34981 whole entry, looked up): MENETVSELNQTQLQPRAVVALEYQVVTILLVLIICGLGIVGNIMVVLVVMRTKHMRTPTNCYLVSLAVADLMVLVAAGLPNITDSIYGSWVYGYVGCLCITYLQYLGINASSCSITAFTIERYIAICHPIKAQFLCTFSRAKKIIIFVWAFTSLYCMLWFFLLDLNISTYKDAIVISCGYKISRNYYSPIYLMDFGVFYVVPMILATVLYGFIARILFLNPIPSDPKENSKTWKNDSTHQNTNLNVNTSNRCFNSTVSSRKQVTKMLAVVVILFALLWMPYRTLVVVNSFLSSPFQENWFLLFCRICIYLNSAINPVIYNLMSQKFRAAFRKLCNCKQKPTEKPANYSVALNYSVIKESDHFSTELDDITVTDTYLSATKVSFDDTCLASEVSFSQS
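TRHR-expressing cells loaded with fluo-8 calcium dye were read kinetically (ex 480/em 530) during compound addition, then stimulated with an EC20 of TRH (10 nM final). Enhancement of the Gq-mediated intracellular calcium response was scored.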
KCNH2 3.1 block = inhibitors of human KCNH2 3.1 potassium channel isoform | U2OS KCNH2 3.1, thallium flux FluxOr; active compounds read low | activity change, % (tested at about 1.8 µM) | 340,000 tested, 0.95% active | AID 720553;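 active = maximum activity change below -70%; inconclusive = maximum activity change from -70% to -50%; inactive = maximum activity change above -50%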;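 note: thallium influx rate constant from kinetic fluorescence after stimulation buffer; % is set by controls: 0 for no effect and ±100 for the full control effect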
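Steps: virus added to U2OS suspension (4 h, RT, dark); medium with 10% FBS added, cells plated, 37 C overnight; FluxOr/Red40 loading buffer 45 min RT; stimulation buffer, 2 min kinetic read; rate constant normalized.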
TRPML1 blocker = human mucolipin-1 channel inhibition | Q9GZU1 | TRPML1-inducible cells, Ca2+ dye fluorescence, FDSS; active compounds read low; inhibition of EC80 agonist-evoked calcium signal | activity change, negative = inhibition, % (concentration not given with the values) | 390,000 tested, 0.02% active | AID 624415; in the data active = activity change below about -50%; inconclusive = between about -30% and that limit;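 note: stimulus is agonist 54-4 at its EC80 concentration; % is set by controls: 0 for no effect and ±100 for the full control effect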
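Tet-induced TRPML1-DL cells loaded with Ca8 no-wash calcium dye were read kinetically on FDSS. Compound addition was followed by EC80 agonist 54-4 (4 uM final); inhibition was read over 110 s.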
TRPML1 ag = human mucolipin-1 channel agonism | AID 624414 | 410,000 tested, 0.12% active | activation, % (test concentration not listed) | TRPML1-expressing cells, Ca2+ dye fluorescence, FDSS | Q9GZU1; in the data active = activation above about 50%; inconclusive = mostly about 30% to 49%; note: 0% is about no effect
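Tet-induced TRPML1-DL cells, 1,500 per well, cultured overnight, were loaded with a no-wash Ca2+ dye for 45–90 min. Calcium fluorescence was recorded on the FDSS for 110 s after compound addition, before the EC80 agonist (4 uM 54-4) was added.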
TRHR agonist = agonists of human TRH receptor | P34981 | TRHR cells, calcium flux fluo-8, FDSS agonist mode | activation, % at 2 µM | 360,000 tested, 0.18% active; in the data active = activation above about 30%; note: 0% is about no effect
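Read-out: compound-evoked intracellular calcium rise in TRHR cells, fluo-8 dye, kinetic FDSS fluorescence at 1 s/cycle following a 10-cycle baseline. Cells cultured overnight before dye loading (30 min–1.5 h, RT).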
* marks the source's active call; other numbers are inactive results; ? = inconclusive; . = not tested or not shown; ! = not confirmed by another sample. In the library only some 1.7% were active in any assay of this set; here they are far more common.

SMILES	KCNH2 WT inh	TRHR PAM	KCNH2 3.1 block	TRPML1 blocker	TRPML1 ag	TRHR agonist
Cc1cc(OC(C)C(=O)Nc2c(C(=O)c3ccc(F)cc3)oc3ccccc23)ccc1Cl (centres undefined)	.	0	.	30	1	-1
CCOc1ccc(/C=N/NC(=O)c2[nH]ncc2Br)c(O)c1	0	25	-77*	7	2	1
CCCCn1cnc2c(SCc3cccc(F)c3)nc(N)nc21	13	.	-1	-2	0	.
COc1ccc(C(C)=O)cc1COC(=O)C(CO)NS(=O)(=O)c1ccc(Br)cc1 (centres undefined)	9	-6	-79*	12	0	0
Cc1ccccc1C(=O)Nc1ccccc1C(=O)N1CCC(C)CC1	-4	1	2	-12	54*	-1
COc1ccc(/C=N/Nc2nc(NCc3ccco3)nc(Nc3ccc(OC)cc3)n2)cc1	-4	-1	-93*	-4	2	0
CCCCN1CCc2c(c3ccccc3n2Cc2ccccc2)C1	?	4	-94*	-15	2	1
COC(=O)C1CCN(S(=O)(=O)CCNC(=O)c2ccccc2)CC1	12	.	-4	14	0	.
Cc1nc(CNC(=O)CC2C(=O)NCCN2Cc2ccc(F)cc2)cs1 (centres undefined)	2	7	-4	27	2	1
CC(C)NC(=O)c1cc(C2CCCCN2C(=O)OCCF)on1 (centres undefined)	.	.	.	21	0	.
CC(C)(C)CN1CCNC(=O)C1CC(=O)NCCc1ccccc1F (centres undefined)	2	31*	-4	-5	0	1
Cc1cccc2c1-c1sc(C(=O)NCCCN3CCC(C)CC3)cc1CO2	11	-5	-75*	4	0	1
CC1(C)Cc2c(C#N)c(SCCO)nc(N3CCOCC3)c2CO1	-4	13	1	-25	-1	0
COc1ccc(NC(=O)C2(C)CCN2CCOc2ccc(C)cc2)cc1OC (centres undefined)	.	.	.	.	-2	.
COc1ccc(C(=O)NCCCN=C2NS(=O)(=O)c3ccccc32)cc1	5	2	9	-10	0	0
O=C(/C=C/c1cccc(Cl)c1)OCC(=O)c1ccc[nH]1	-5	.	23	-7	0	.
CCCCCn1c(=O)c(C(=O)c2ccccc2)nc2ccccc21	-120*	-8	-78*	16	2	0
COc1ccc(C(=O)Nc2ccccc2C(=O)O)cc1Cl	5	-1	-29	25	3	0
c1ccc(C2CCC(N3CCN(c4ccccc4)CC3)CC2)cc1 (centres undefined)	24	6	-12	26	2	-2
CCOc1cc(C(=O)OCC(=O)c2cc(C)n(CC3CCCO3)c2C)ccc1OCC(=O)N1CCOCC1 (centres undefined)	-5	38*	1	5	1	2
COc1cc(N)c(Cl)cc1C(=O)N[C@@H]1CCN(CCCOc2ccc(F)cc2)C[C@@H]1OC	.	-6	.	.	.	0
CC1CCN(Cc2c(C(=O)N/N=C/c3ccc(OC(C)C)cc3)nnn2-c2nonc2N)CC1	1	7	-112*	11	3	2
CC[N+](C)(C)c1ccc(/C=C/c2ccncc2)cc1	.	.	.	.	7	.
O=C1N(Cc2cccc(Cl)c2)C[C@@H]2C[C@@H](c3cccn3-c3nccs3)N3CCC[C@@]123	13	-4	-86*	31	1	2
COc1cccc(N2CCN(c3ncnc4c3c(-c3ccccc3)cn4-c3cccc(C(F)(F)F)c3)CC2)c1	.	3	.	-18	53*	0
SMILES	KCNH2 WT inh	TRHR PAM	KCNH2 3.1 block	TRPML1 blocker	TRPML1 ag	TRHR agonist
O=S(=O)(Nc1cccc2c1CCCC2)c1ccc(Cl)cc1	-6	-2	-71*	25	4	0
Cc1c(Cl)cccc1NC(=O)CNC(=O)Cc1c[nH]c2ccccc12	-6	-3	-4	-4	-1	0
N#Cc1nc(Nc2cccc(Br)c2)nc(NC2CCCC2)n1	.	-4	.	.	.	-1
c1csc(-c2nnc(NC3CCCCC3)c3ccccc23)c1	20	-13	3	-9	2	-1
C=C1[C@@H](O)CN(Cc2ccc(OC)cc2)S1(=O)=O	.	.	.	.	-1	.
Nc1c(Cl)cc(C(=O)NC2CC2)cc1Cl	-8	.	-36	4	0	.
O=C(CN1CCCCCC1)NN(Cc1ccccc1)c1ccccc1	-45	-3	-95*	9	2	0
CCOC(=O)C1(CCOc2ccccc2)CCN(Cc2ccc(NC(C)=O)cc2)CC1	2	7	?	11	0	0
O=C1CCN(CCc2ccccc2)CCN1[C@H](COc1ccccc1)Cc1ccccc1	-257*	-8	-100*	97	1	1
COc1ccc(N2CCN(CCC(N)=O)CC2)cc1	1	3	0	9	0	0
COc1ccccc1NC(=O)CN1CCN(CC(=O)Nc2ccc(F)cc2F)CC1	-10	-7	-86*	57	1	-1
COc1cc(NC(=O)c2cccc3c2C(=O)N(C2CCCCC2)C3)cc(OC)c1OC	3	5	14	-9	1	-1
CCOC(=O)Cn1c(COc2ccccc2OC)[n+](C)c2ccccc21	-6	.	-6	28	0	.
C[C@H](O)[C@@H]1CN2CCc3c([nH]c4ccccc34)[C@@H]2C[C@@H]1N(C)C(=O)OCc1ccccc1	.	.	.	.	1	.
O=C(NCc1ccccc1F)c1cccc(NC(=O)N2CCSc3ncccc32)c1	.	2	.	0	0	0
COc1ccc(NS(=O)(=O)c2c(C(=O)N3CCCCCC3)c(C)n(C)c2C)cc1	9	-7	-74*	16	-1	-1
COC(=O)c1ccc(N=C2SCC(=O)N2C)cc1	-12	37*	11	-6	0	0
CCOC(=O)C1CCN(S(=O)(=O)c2ccc(OC)c(OC)c2)CC1	-6	8	9	1	0	-1
Cc1ccc(CNC(=O)C2CCN(c3nnc(N4CCCC4=O)s3)CC2)cc1	-8	-4	-19	-2	0	0
Cc1ccc2c(CC(=O)Nc3ccc(N4CCN(C)CC4)cc3C)coc2c1	31	-4	-83*	4	0	1
CC(=O)Nc1sc(C)c(C)c1C(=O)OCC(=O)Nc1cc(S(C)(=O)=O)ccc1Cl	-3	1	-14	.	.	0
CC(C)C[C@H](NC(=O)c1nc[nH]c1C(=O)NCC(=O)OC(C)(C)C)C(=O)OCc1ccccc1	-6	0	-18	-2	3	-1

Compound activity as filed in PubChem BioAssay.
